Source: PubChem BioAssay (NCATS)
Records with an inconclusive call do not appear. Calls of active or inactive are those of the source. The call rests on the fitted dose curve; in most records, active means well fitted cell-killing curve with a large enough effect; inconclusive means small, poorly fitted or top-dose-only effect, or effect the other way; inactive means no such curve, though single readings can be large or run the other way.

experiment: Quantitative High-Throughput drug screen in 47 multiple myeloma cell lines against the NCATS MIPE library collection: Karpas25_ECACC cell viability assay (AID 1918968; further: nearly all actives have a fitted effect of over 35% in size); settings: Karpas25 myeloma viability, CellTiter-Glo ATP, 48 h; series mostly up to 45.8 µM
Procedure, shortened: (§1)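 qHTS of the MIPE 4.0 collection: 500 myeloma cells/well, 48 h drug exposure at 37C in 5% CO2, then CellTiter-Glo for 5 min at room temperature before luminescence reading.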
Potency means the concentration at half of the fitted maximal effect.

SMILES | Potency
C[C@@H]1CN(Cc2ccc(F)cc2)[C@@H](C)CN1C(=O)c1cc2c(C(=O)C(=O)N(C)C)cn(C)c2cc1Cl | 9.35 µM (active)
CC[C@H](Nc1ncnc2nc[nH]c12)c1nc2cccc(F)c2c(=O)n1-c1ccccc1 | 11.8 µM (active)
Cc1ccc(NC(=O)c2cccc(C(C)(C)C#N)c2)cc1Nc1ccc2ncn(C)c(=O)c2c1 | 13.2 µM (active)
CO[C@@H]1[C@H](N(C)C(=O)c2ccccc2)C[C@H]2O[C@]1(C)n1c3ccccc3c3c4c(c5c6ccccc6n2c5c31)C(=O)NC4 | 2.35 µM (active)
COc1cccc2cc(-c3nc(C4CCC(C(=O)O)CC4)n4ncnc(N)c34)[nH]c12 (configuration not stated) | 0.662 µM (active)
CCOc1ccc(Cc2cc([C@@H]3O[C@H](CO)[C@@H](O)[C@H](O)[C@@H]3O)ccc2Cl)cc1 | 18.7 µM (active)
COc1ccccc1[C@H](c1cccc2ccccc12)[C@@](C)(C#N)C(=O)N1CCC(c2cccc(C(F)(F)F)c2)CC1 | 3.72 µM (active)
CS(=O)(=O)c1cccc(CNc2nc(Nc3ccc4c(c3)CCC(=O)N4)ncc2C(F)(F)F)c1 | 18.7 µM (active)
CCCS(=O)(=O)Nc1ccc(F)c(C(=O)c2c[nH]c3ncc(-c4ccc(Cl)cc4)cc23)c1F | 9.35 µM (active)
COc1ccc(COc2cc3oc(=O)c4cc(C(C)O)ccc4c3cc2OC)cc1 (configuration not stated) | 18.7 µM (active)
O=C1CCCC2=C1C(c1[nH]ncc1Cl)N=C(Nc1nc3ccccc3o1)N2 (configuration not stated) | 0.662 µM (active)
O=C(O)[C@@H](c1ccc(OCc2ccc3ccccc3n2)cc1)C1CCCC1 | inactive
CCn1c(-c2nonc2N)nc2c(C#CC(C)(C)O)ncc(OC[C@H]3CCCNC3)c21 | 1.18 µM (active)
Nc1nc2ccc(OC(F)(F)F)cc2s1 | inactive
O=C(Nc1cccnc1)N1CCC(Cc2cccc(Oc3ccc(C(F)(F)F)cn3)c2)CC1 | 9.35 µM (active)
S=C(NCc1ccc2c(c1)OCO2)N1CCN(c2ncnc3c2oc2ccccc23)CC1 | 0.303 µM (active)
CCC(C)n1ncn(-c2ccc(N3CCN(c4ccc(OC[C@H]5CO[C@](Cn6cncn6)(c6ccc(Cl)cc6Cl)O5)cc4)CC3)cc2)c1=O (some centres not stated) | inactive
COc1ccc2c3n(c(=NC(=O)c4cccnc4)nc2c1OC)CCN3 | 5.9 µM (active)
COc1ccc(-c2ccc3c(N4CCOC[C@H]4C)nc(N4CCOC[C@H]4C)nc3n2)cc1CO | 0.0166 µM (active)
Cc1cc2c(C(C)C)c(O)c(O)c(C=O)c2c(O)c1-c1c(C)cc2c(C(C)C)c(O)c(O)c(C=O)c2c1O | 5.9 µM (active)
CNCc1ccc(-c2[nH]c3cc(F)cc4c3c2CCNC4=O)cc1 | inactive
CCC(=O)N[C@H]1CC[C@H](C(=O)N(C)c2ccc(-c3nc4ccccc4o3)cc2)C1 | 7.43 µM (active)
CCCS(=O)(=O)Nc1ccc(F)c(C(=O)c2c[nH]c3ncc(Cl)cc23)c1F | 14.8 µM (active)
CC(C)(C)NCC(O)c1ccc(O)c(CO)c1 (configuration not stated) | 0.0418 µM (active)
CNC[C@H](O)c1cccc(O)c1 | 4.69 µM (active)
CS(=O)(=O)Oc1ccc2c(NC(N)=O)c(C(=O)c3ccc(Cl)cc3Cl)oc2c1 | 4.69 µM (active)
Cn1cnc([N+](=O)[O-])c1Sc1ncnc2nc[nH]c12 | 16.6 µM (active)
CCc1cc(Nc2nccc(-c3c(-c4ccc(OC)c(C(=O)Nc5c(F)cccc5F)c4)nc4ccccn34)n2)c(OC)cc1N1CCC(N2CCN(S(C)(=O)=O)CC2)CC1 | 7.43 µM (active)

experiment: Quantitative High-Throughput drug screen in 47 multiple myeloma cell lines against the NCATS MIPE library collection: KMS27_JCRB cell viability assay (AID 1918970); settings: KMS27 myeloma cells, CellTiter-Glo ATP viability, 48 h; series mostly up to 45.8 µM; further: nearly all actives have a fitted effect of over 30% in size
Procedure, shortened: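 Myeloma cells (500 per well) were exposed to MIPE 4.0 compounds for 48 h at 37 °C, 5% CO2; viability was read as ATP luminescence with CellTiter-Glo, normalized to DMSO-only (100%) and media-only (0%) wells.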

SMILES | Potency
Cc1ccc(NC(=O)c2cccc(C(C)(C)C#N)c2)cc1Nc1ccc2ncn(C)c(=O)c2c1 | 1.05 µM (active)
CCOc1ccc(Cc2cc([C@@H]3O[C@H](CO)[C@@H](O)[C@H](O)[C@@H]3O)ccc2Cl)cc1 | 16.6 µM (active)
CCCS(=O)(=O)Nc1ccc(F)c(C(=O)c2c[nH]c3ncc(-c4ccc(Cl)cc4)cc23)c1F | inactive
CCn1c(-c2nonc2N)nc2c(C#CC(C)(C)O)ncc(OC[C@H]3CCCNC3)c21 | 0.418 µM (active)
COc1cc2nccc(Oc3ccc(NC(=O)NC4CC4)c(Cl)c3)c2cc1C(N)=O | 3.32 µM (active)
S=C(NCc1ccc2c(c1)OCO2)N1CCN(c2ncnc3c2oc2ccccc23)CC1 | 4.29 µM (active)
COc1c(Cl)cc2c([nH]c3cnccc32)c1NC(=O)c1cccnc1C | 11.8 µM (active)
CCC(=O)N[C@H]1CC[C@H](C(=O)N(C)c2ccc(-c3nc4ccccc4o3)cc2)C1 | 20.9 µM (active)
CNC[C@H](O)c1cccc(O)c1 | inactive

experiment: Quantitative High-Throughput drug screen in 47 multiple myeloma cell lines against the NCATS MIPE library collection: KMS12BM_JCRB cell viability assay (AID 1918971); settings: KMS12BM myeloma viability, CellTiter-Glo ATP, 48 h; series mostly up to 45.8 µM; further: nearly all actives have a fitted effect of over 35% in size
Procedure, shortened: as §1

SMILES | Potency
CC[C@H](Nc1ncnc2nc[nH]c12)c1nc2cccc(F)c2c(=O)n1-c1ccccc1 | 18.7 µM (active)
Cc1ccc(NC(=O)c2cccc(C(C)(C)C#N)c2)cc1Nc1ccc2ncn(C)c(=O)c2c1 | 20.9 µM (active)
CO[C@@H]1[C@H](N(C)C(=O)c2ccccc2)C[C@H]2O[C@]1(C)n1c3ccccc3c3c4c(c5c6ccccc6n2c5c31)C(=O)NC4 | 9.35 µM (active)
COc1cccc2cc(-c3nc(C4CCC(C(=O)O)CC4)n4ncnc(N)c34)[nH]c12 (configuration not stated) | 0.0743 µM (active)
CCOc1ccc(Cc2cc([C@@H]3O[C@H](CO)[C@@H](O)[C@H](O)[C@@H]3O)ccc2Cl)cc1 | inactive
COc1ccccc1[C@H](c1cccc2ccccc12)[C@@](C)(C#N)C(=O)N1CCC(c2cccc(C(F)(F)F)c2)CC1 | 2.35 µM (active)
CCCCNc1cc(C(=O)O)cc(S(N)(=O)=O)c1Oc1ccccc1 | inactive
CCCS(=O)(=O)Nc1ccc(F)c(C(=O)c2c[nH]c3ncc(-c4ccc(Cl)cc4)cc23)c1F | 20.9 µM (active)
COc1ccc(COc2cc3oc(=O)c4cc(C(C)O)ccc4c3cc2OC)cc1 (configuration not stated) | 23.5 µM (active)
O=C1CCCC2=C1C(c1[nH]ncc1Cl)N=C(Nc1nc3ccccc3o1)N2 (configuration not stated) | 4.69 µM (active)
O=C(O)[C@@H](c1ccc(OCc2ccc3ccccc3n2)cc1)C1CCCC1 | inactive
CCn1c(-c2nonc2N)nc2c(C#CC(C)(C)O)ncc(OC[C@H]3CCCNC3)c21 | 14.8 µM (active)
N#CC[C@H](C1CCCC1)n1cc(-c2ncnc3[nH]ccc23)cn1 | 23.5 µM (active)
Nc1nc2ccc(OC(F)(F)F)cc2s1 | 16.6 µM (active)
COc1cc2nccc(Oc3ccc(NC(=O)NC4CC4)c(Cl)c3)c2cc1C(N)=O | 5.9 µM (active)
O=C(Nc1cccnc1)N1CCC(Cc2cccc(Oc3ccc(C(F)(F)F)cn3)c2)CC1 | 13.2 µM (active)
S=C(NCc1ccc2c(c1)OCO2)N1CCN(c2ncnc3c2oc2ccccc23)CC1 | 1.91 µM (active)
CCC(C)n1ncn(-c2ccc(N3CCN(c4ccc(OC[C@H]5CO[C@](Cn6cncn6)(c6ccc(Cl)cc6Cl)O5)cc4)CC3)cc2)c1=O (some centres not stated) | 3.32 µM (active)
COc1ccc2c3n(c(=NC(=O)c4cccnc4)nc2c1OC)CCN3 | inactive
COc1ccc(-c2ccc3c(N4CCOC[C@H]4C)nc(N4CCOC[C@H]4C)nc3n2)cc1CO | 0.0118 µM (active)
Cc1cc2c(C(C)C)c(O)c(O)c(C=O)c2c(O)c1-c1c(C)cc2c(C(C)C)c(O)c(O)c(C=O)c2c1O | 14.8 µM (active)
COc1c(Cl)cc2c([nH]c3cnccc32)c1NC(=O)c1cccnc1C | 14.8 µM (active)
CCC(=O)N[C@H]1CC[C@H](C(=O)N(C)c2ccc(-c3nc4ccccc4o3)cc2)C1 | inactive
CS(=O)(=O)Oc1ccc2c(NC(N)=O)c(C(=O)c3ccc(Cl)cc3Cl)oc2c1 | inactive
Cn1cnc([N+](=O)[O-])c1Sc1ncnc2nc[nH]c12 | inactive
